As a reminder, the viability is a read-out of living cells in per cent, often relative to untreated cells. Broadly, the inhibition is the change of the read-out against control, counted positive when it falls.

Test [1] can be described thus: reducers of endogenous Her2 protein level, primary screen, SKBR3 breast tumor cells, AlphaScreen, ATP viability (AID 461;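 active = Her2 level under about 52% in both replicate screens, with viability over 70% of control, limit read from the data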;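 as to Her2 level: lower value means less Her2 protein in the cells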;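 as to viability: percent of carrier control wells set as 100% viability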). As to conditions: 18-24 h, measured here: SKBR3 viability, ATP luminescence, at 10 µM.
Test [2] concerns the target Receptor tyrosine-protein kinase erbB-2 (Homo sapiens) (UniProt P04626). Described as above. The note with it: 18-24 h, at 10 µM, stronger effect = lower value.
Test [3] is described as follows: SK-BR-3 cell growth inhibitors, pilot screen, 24 h, human (AID 572;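 active = viability at or below 10% of carrier control in both of two separate runs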;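 also: compound exposure lasted between 18 and 24 h rather than exactly 24 h; 100% = carrier-treated control wells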). The note with it: SK-BR-3 viability, CellTiter-Glo luminescence, at 10 µM, stronger effect = lower value. In general terms: ATP-based viability assays read luminescence as a measure of living cells.
A short description of test [4]: HUVEC growth inhibition – cell-based, human, primary screen (AID 575;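 active = viability at or below 30% in both replicate assays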;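 also: 100% = median of untreated cell wells with 0.1% DMSO on each plate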). The note with it: HUVEC proliferation, CellTiter-Glo luminescence, 72 h; at 10 µM; stronger effect = lower value.
Test [5] in a line: growth inhibitors of H69AR lung tumor, primary screen, human, duplicate replicates (AID 580;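 active = viability at or under a set limit in both replicates, limit being median viability minus 3 SD, cut at about 48% in these data, passing the limit was not always enough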;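 also: 100% = mean luminescence of untreated wells and 0% = no signal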). The note with it: H69AR lung tumor cells viability, ATP luminescence, 72 h; at 10 µM; stronger effect = lower value.
Test [6] in a line: reversal of MRP1-mediated doxorubicin resistance, pilot screen, H69AR cells, doxorubicin co-treatment (AID 601;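 active = viability loss from added drug above about 55%, and viability with drug at most 40%, in both replicates, limit read from the data, passing the limit was not always enough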). As to conditions: CellTiter-Glo, 72 h, at 10 µM; for differential viability (reversal): stronger effect = higher value.
The nature of test [7]: 384-well plate pilot, post-Golgi transport modulator project, inhibition of yeast transport mutant growth (AID 636; in the data active = inhibition above about 31%). The note with it: absorbance 615 nm, about 18 h, stronger effect = higher value.
Test [8] can be described thus: growth suppression of yeast trafficking mutant, preliminary HTS, modulators of trafficking downstream of Golgi apparatus project, 1536-format plate, OD 615 nm (AID 637; in the data active = inhibition above about 30%). As to conditions: yeast transport mutant growth, absorbance 615 nm, 18 h; stronger effect = higher value.
A short description of test [9]: OD615 S. cerevisiae growth inhibition, permissive medium, pilot counter-assay, permissive growth control for S. cerevisiae lifespan shortening project (AID 705;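 active = growth inhibition above 25% in both replicates, a cutoff set 3 SD above the mean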). The note with it: OD615, 24 h, at 10 µM, stronger effect = higher value.
Test [10] can be described thus: Restrictive medium S. cerevisiae growth inhibition, OD615, pilot screen of yeast lifespan reduction project, restrictive growth control (AID 706;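 active = growth inhibition above a set limit, 3 SD over mean compound inhibition, in both replicates, cut at about 43% in these data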;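 also: modified DeaD lifespan yeast strain shifted to restrictive glucose medium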). As to conditions: OD615, 48 h, at 10 µM, stronger effect = higher value.
The nature of test [11]: viability gain of MRP-1-high H69AR cells under doxorubicin, pilot screen, MRP-1 activator project, CellTiter-Glo, duplicate (AID 807;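 active = viability increase at or above a cutoff of the median across tested compounds plus 3 SD, cut at about 8.5% in these data, passing the limit was not always enough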;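 also: compound pretreatment 18-22 h then 72 h combined with doxorubicin; 0% = doxorubicin alone and 100% = vehicle without doxorubicin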). The note with it: H69AR viability with doxorubicin, CellTiter-Glo luminescence; at 10 µM; stronger effect = higher value.
The nature of test [12]: growth suppression of beta-catenin knockout HCT116, pilot screen, human colon tumor cells (AID 823;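 active = cell viability at or below a set limit in both duplicate runs, the limit being the all-compound median minus 4 SD, cut at about 23% in these data, passing the limit was not always enough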;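 also: 0% = wells killed by 20 µM Hyamine and 100% = untreated DMSO cell wells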). The note with it: CellTiter-Glo, 60 h, at 10 µM, stronger effect = lower value.
Test [13] in a line: growth suppression of PTEN-deleted HCT116, pilot screen, cell-based, HCT116 clonal line, CellTiter-Glo (AID 824).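 Also: 0% = 20 µM Hyamine control and 100% = vehicle cell control.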 The note with it: 60 h, at 10 µM, stronger effect = lower value.
Test [14] can be described thus: inhibitors of the yeast RAM network, pilot screen, dse1pr::URA3 reporter, 5-FOA selection (AID 869;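 active = inhibition over a set limit, the all-compound mean plus 3 SD, in both replicate runs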;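 also: 0% = DMSO wells with no growth and 100% = 10 µM 1-NA-PP1 with full growth; RAM network block rescues cells from 5-FOA so hits raise OD615 growth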). The note with it: S. cerevisiae dse1pr::URA3 5-FOA growth, OD615, 2 d; at 10 µM; stronger effect = higher value; strain carries analog-sensitive mutant Cbk1 kinase.
Test [15] in a line: RAM signaling pathway blockade in yeast – S. cerevisiae, Pdr1DBD-CYC8 efflux-inhibited sensitized strain, primary screen (AID 1298;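 active = RAM network inhibition above 8.4% in each of two replicates, 3 SD over the compound average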;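 also: 0% = DMSO untreated cells without growth and 100% = 10 µM 1-NA-PP1 full growth; higher means more yeast growth rescued from 5-FOA killing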). The note with it: S. cerevisiae cbk1-as DSE1-URA3 strain, 5-FOA growth OD615, 2 d; at 50 µM; stronger effect = higher value.
Setting [16] is: H69AR cells + 2 uM doxorubicin, measured here: viability with 2 uM doxorubicin, stronger effect = lower value.
Where [17] appears, read: H69AR cells, compound alone cytotoxicity.

Results filed as inconclusive are left out. The source made the active and inactive calls.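 The calls were made as follows, unless noted: active = viability at or below 27.92% in each of two runs, the all-compound median minus 4 SD; inconclusive = no clear call, values can overlap the other calls; inactive = the rest.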

Chain of Receptor tyrosine-protein kinase erbB-2 (Homo sapiens) (P04626 whole entry, looked up): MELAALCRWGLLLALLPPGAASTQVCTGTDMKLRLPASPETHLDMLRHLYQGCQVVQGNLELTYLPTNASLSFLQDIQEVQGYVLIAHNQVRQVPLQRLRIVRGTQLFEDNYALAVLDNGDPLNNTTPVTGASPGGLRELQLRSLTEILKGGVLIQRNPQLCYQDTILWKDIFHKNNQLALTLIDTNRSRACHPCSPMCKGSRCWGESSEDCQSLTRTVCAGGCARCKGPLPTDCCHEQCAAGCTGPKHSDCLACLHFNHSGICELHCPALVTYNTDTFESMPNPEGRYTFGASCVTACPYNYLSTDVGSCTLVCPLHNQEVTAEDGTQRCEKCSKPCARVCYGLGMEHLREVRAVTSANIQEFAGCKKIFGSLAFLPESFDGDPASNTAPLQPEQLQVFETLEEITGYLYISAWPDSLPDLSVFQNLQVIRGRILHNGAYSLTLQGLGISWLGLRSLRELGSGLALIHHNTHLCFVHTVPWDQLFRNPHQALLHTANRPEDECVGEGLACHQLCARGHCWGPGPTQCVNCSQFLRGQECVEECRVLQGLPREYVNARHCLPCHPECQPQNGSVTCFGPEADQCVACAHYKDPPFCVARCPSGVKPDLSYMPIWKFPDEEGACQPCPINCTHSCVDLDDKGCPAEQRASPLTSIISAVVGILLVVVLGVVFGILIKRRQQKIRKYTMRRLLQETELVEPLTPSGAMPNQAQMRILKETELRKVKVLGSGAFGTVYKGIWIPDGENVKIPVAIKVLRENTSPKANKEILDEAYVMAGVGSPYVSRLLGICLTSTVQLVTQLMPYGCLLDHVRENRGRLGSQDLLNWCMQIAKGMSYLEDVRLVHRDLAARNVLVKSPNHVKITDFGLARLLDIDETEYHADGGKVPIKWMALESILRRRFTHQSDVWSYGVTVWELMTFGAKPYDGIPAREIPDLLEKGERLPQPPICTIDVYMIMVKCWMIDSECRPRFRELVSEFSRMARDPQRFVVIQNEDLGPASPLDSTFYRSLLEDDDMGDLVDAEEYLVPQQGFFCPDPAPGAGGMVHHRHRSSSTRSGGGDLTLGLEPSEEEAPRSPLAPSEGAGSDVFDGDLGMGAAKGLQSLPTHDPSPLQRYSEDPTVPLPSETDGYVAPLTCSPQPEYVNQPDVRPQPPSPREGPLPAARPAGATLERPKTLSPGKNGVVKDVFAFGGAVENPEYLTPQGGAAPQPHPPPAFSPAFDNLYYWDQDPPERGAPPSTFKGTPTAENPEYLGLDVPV

For `O=C(CSc1nc(-c2ccco2)cc(C(F)(F)F)n1)NCCCn1ccnc1`, the viability in test [1] was 94%; in test [3] it was 94% (inactive); in [4], 64.9% (inactive); in test [5], 94.7% (inactive); in [6] (setting [16]), 98.9%; in test [6] (setting [17]), 94.7%. Besides, the viability in [12] is 98.6% (inactive); in [13] it was 96.3% (inactive). The Her2 level in test [2] is 93% (inactive). For the same molecule, the differential viability (reversal) in test [6] (H69AR cells + 2 uM doxorubicin) is -4.19% (inactive). Moreover, the inhibition was -2.53% (inactive) in test [7], -2.3% (inactive) in [8] and 1.44% (inactive) in test [14]. Also, the values for the growth inhibition in test [9] and in test [10] were -8.51% (inactive) and -15.7% (inactive), respectively. Further, the viability increase in test [11] was -0.15% (inactive). The RAM network inhibition in test [15] was 9.1% (inactive).
With `O=C(CN1CCN(Cc2ccccc2F)C1=O)NCc1cccnc1`, the viability in [1] was 94.5%; in [3], 94.5% (inactive); in [4], 108% (inactive); in [5], 107% (inactive); in test [6] (setting [16]) it was 90.4%; in [6] (setting [17]) it was 107%. Besides, the viability in [12] is 100% (inactive); in test [13] it was 94.6% (inactive). The Her2 level in test [2] was 94.5% (inactive). For the same molecule, in [6] (H69AR cells + 2 uM doxorubicin), the differential viability (reversal) is 17% (inactive). Also, the figures for the inhibition in test [7], in test [8] and in [14] were -3.87% (inactive), -1.97% (inactive) and 0.605% (inactive), respectively. Also, the values for the growth inhibition in [9] and in [10] were 2.81% (inactive) and 6.51% (inactive), respectively. Further, the viability increase in test [11] is -1.65% (inactive). In test [15], the RAM network inhibition is 3.14% (inactive).
In the case of `CCOc1ccc(S(=O)(=O)N2CCN(c3ccc(C)cc3C)CC2)cc1`, the viability in [1] was 98.5%; in [3], 98.5% (inactive); in test [4], 90.1% (inactive); in test [5], 90.1% (inactive); in [6] (setting [16]) it was 105%; in test [6] (setting [17]), 90.1%. Besides, the viability was 65.6% (inactive) in [12] and 83.5% (inactive) in [13]. For the same molecule, the Her2 level in test [2] was 114% (inactive). Also, the differential viability (reversal) in test [6] (H69AR cells + 2 uM doxorubicin) was -14.9% (inactive). For the same molecule, the values for the inhibition in test [7], in test [8] and in test [14] were -5.07% (inactive), -4.67% (inactive) and 2.64% (inactive), respectively. The growth inhibition in test [9] is 7.69% (inactive); in [10] it was 5.65% (inactive). Moreover, the viability increase in [11] is -0.07% (inactive). For the same molecule, the RAM network inhibition in test [15] was 6.67% (inactive).
On to `CC1=C(C(=O)OCc2ccccc2)C(c2ccco2)n2ncnc2N1` (stereo not drawn), for which the viability was 98.5% in test [1]; 98.5% (inactive) in test [3]; 87.1% (inactive) in test [4]; 112% (inactive) in [5]; 88.7% in test [6] (setting [16]); 112% in test [6] (setting [17]). Moreover, the viability is 92.8% (inactive) in test [12] and 89% (inactive) in [13]. Besides, the Her2 level in test [2] is 95% (inactive). In [6] (H69AR cells + 2 uM doxorubicin), the differential viability (reversal) was 23% (inactive). Further, the inhibition in [7] is -2.95% (inactive); in test [8], 2.67% (inactive); in test [14], 0.83% (inactive). In addition, the growth inhibition in test [9] is 3.25% (inactive); in test [10], -3.8% (inactive). The viability increase in test [11] is -2.11% (inactive). Besides, in test [15], the RAM network inhibition was 1.02% (inactive).
Take `CCc1ccccc1N1CC23C=CC(O2)C(C(=O)O)C3C1=O` (stereo not drawn): the viability in [1] was 102%; in test [3] it was 102% (inactive); in test [4] it was 101% (inactive); in [5], 86.7% (inactive); in test [6] (setting [16]), 89.3%; in test [6] (setting [17]), 86.7%. For the same molecule, the results for the viability in test [12] and in test [13] were 96% (inactive) and 102% (inactive), respectively. Moreover, in test [2], the Her2 level was 93.5% (inactive). The differential viability (reversal) in test [6] (H69AR cells + 2 uM doxorubicin) was -2.65% (inactive). Besides, the inhibition in test [7] is -7.2% (inactive); in test [8], 0.83% (inactive); in test [14], 0.365% (inactive). Further, the values for the growth inhibition in [9] and in [10] were 1.68% (inactive) and -5.72% (inactive), respectively. Also, the viability increase in test [11] is 1.1% (inactive). The RAM network inhibition in test [15] was 1.2% (inactive).
As to `CC1CCCCC1NC(=O)Cn1ncc2ccccc21` (stereo not drawn), the viability in [1] was 104%; in test [3] it was 104% (inactive); in [4] it was 82.1% (inactive); in test [5], 90.4% (inactive); in test [6] (setting [16]), 85.4%; in test [6] (setting [17]) it was 90.4%. For the same molecule, the viability in [12] was 98.6% (inactive); in [13] it was 95.7% (inactive). Further, in [2], the Her2 level is 104% (inactive). Also, the differential viability (reversal) in test [6] (H69AR cells + 2 uM doxorubicin) is 4.98% (inactive). In addition, the inhibition in test [7] was -2.93% (inactive); in [8], 0.33% (inactive); in test [14], 1.98% (inactive). The growth inhibition in test [9] is -12.1% (inactive); in test [10] it was -9.67% (inactive). The viability increase in test [11] is -1.21% (inactive). Further, the RAM network inhibition in test [15] was 0.04% (inactive).
`CC1C(=O)C(C)C(c2cccs2)NC1c1cccs1` (stereo not drawn): the viability in test [1] was 83%; in test [3], 83% (inactive); in [4] it was 101% (inactive); in test [5], 104% (inactive); in test [6] (setting [16]), 100%; in [6] (setting [17]) it was 104%. Moreover, the viability in [12] is 87.3% (inactive); in test [13] it was 91% (inactive). The Her2 level in test [2] was 100% (inactive). Further, the differential viability (reversal) in test [6] (H69AR cells + 2 uM doxorubicin) was 3.58% (inactive). The inhibition in [7] was 1.73% (inactive); in [8], 2.42% (inactive); in test [14], 0.78% (inactive). The growth inhibition in test [9] is -1.82% (inactive); in test [10], -0.61% (inactive). In addition, the viability increase in [11] is 0.03% (inactive). For the same molecule, the RAM network inhibition in test [15] was 1.45% (inactive).
For `CC(Oc1ccc2oc(-c3ccccc3)c(C(=O)O)c2c1)C(=O)O` (stereo not drawn), the viability in [1] is 95.5%; in [3] it was 95.5% (inactive); in test [4], 103% (inactive); in test [5], 103% (inactive); in test [6] (setting [16]), 96.3%; in test [6] (setting [17]), 103%. The viability in test [12] is 99.3% (inactive); in test [13] it was 102% (inactive). In addition, the Her2 level in test [2] was 77.5% (inactive). For the same molecule, in [6] (H69AR cells + 2 uM doxorubicin), the differential viability (reversal) is 6.43% (inactive). The inhibition in test [7] is -4.86% (inactive); in test [8], -6% (inactive); in test [14] it was 1.73% (inactive). The growth inhibition is -7.27% (inactive) in test [9] and 2.06% (inactive) in [10]. Besides, the viability increase in test [11] is -1.56% (inactive). Moreover, the RAM network inhibition in test [15] is 4.67% (inactive).
Consider `Cc1ccnc(SCCn2c(N3CCN(Cc4ccccc4)CC3)nc3c2c(=O)[nH]c(=O)n3C)n1`, for which the viability was 85% in [1]; 85% (inactive) in [3]; 91.7% (inactive) in [4]; 87.5% (inactive) in test [5]; 88.4% in test [6] (setting [16]); 87.5% in test [6] (setting [17]). In addition, the values for the viability in [12] and in test [13] were 95.7% (inactive) and 99.3% (inactive), respectively. Further, in test [2], the Her2 level is 93.5% (inactive). The differential viability (reversal) in [6] (H69AR cells + 2 uM doxorubicin) is -0.99% (inactive). In addition, the inhibition in [7] was -3.6% (inactive); in [8], -4.59% (inactive); in test [14], 0.145% (inactive). Moreover, the growth inhibition is 3.26% (inactive) in test [9] and 0.065% (inactive) in test [10]. In test [11], the viability increase was -1.27% (inactive). For the same molecule, the RAM network inhibition in [15] is 2.81% (inactive).

The record behind these values is PubChem BioAssay.
